Data taken from PubChem BioAssay (EPA / NIEHS).
Active and inactive are the calls of the source. The calls were made as follows: active = hit-call score of the fitted dose curve at least 0.9, where 1 is the maximum; inactive = score below 0.9.

Assay: ATG_BRE_CIS: Attagene CIS-FACTORIAL HepG2 Assay for human Bone Morphogenetic Protein (BMP) Response Element (BRE) (AID 2282933)
Conditions: HepG2 BMP response element reporter, Attagene transcription factor profiling; actives raise or lower the signal
Method: ATG_CIS is a cell-based, multiplexed-readout assay that uses HepG2, a human liver cell line, with measurements taken at 24 hours after chemical dosing in a 24-well plate.ATG_BRE_CIS is one of 52 assay component(s) measured or calculated from the ATG_CIS assay. It is designed to make measurements of mRNA induction, a form of inducible reporter, as detected with fluorescence intensity signals by Reverse transcription polymerase chain reaction (RT-PCR) and Capillary electrophoresis technology.Data from the assay component ATG_BRE_CIS was analyzed into 1 assay endpoint. This assay endpoint, ATG_BRE_CIS, was analyzed with bidirectional fitting relative to DMSO as the negative control and baseline of activity. Using a type of inducible reporter, measures of mRNA for gain or loss-of-signal activity can be used to understand the reporter gene at the transcription factor-level as they relate to the gene SMAD1. Furthermore, this assay endpoint can be referred to as a primary readout, because this assay has produced multiple assay endpoints where this one serves a reporter gene function. To generalize the intended target to other relatable targets, this assay endpoint is annotated to the dna binding intended target family, where the subfamily is Smad protein.
Human liver HepG2 cells are transiently transfected with multiple reporter transcription units (MRTUs) in 6-well plates using FuGene 6 reagent (Roche; 3 ml FuGene/1 mg DNA). The MRTU constructs are regulated by a cis-regulating element (promoter). […] A major difference between the CIS and TRANS system is that in CIS activities of endogenous TFs are measured, whereas the TRANS assay evaluates changes in activities of exogenous, chimeric NR-Gal4 proteins. […] At the end of 24 hour incubation, total RNA was isolated using TriZol reagent (Invitrogen). The isolated RNA is then reverse-transcribed using oligo(dT) primer and Mo-MLV reverse transcriptase (Invitrogen) with DNAse I (Ambion) treatment for 30 min. The one-tenth of the produced cDNA was amplified by PCR using Taq DNA polymerase (Invitrogen) and two reporter sequence-specific primers. The PCR products were fluorescently labeled by primer extension with 6-arboxyfluorescein (6-FAM) 5'-labeled reporter sequence-specific primer (2 min at 95 C, 20 s at 68 C and 10 min at 72 C) and these products were digested with 5U of HpaI (New England Biolabs) for 2h at 37 C. The fragments were purified using Qiaquick PCR columns (Qiagen), analyzed on an ABI 3130xL genetic analyzer (Applied Biosystems) with peak positions identified by using a set of X-rhodamine (ROX)-labeled MapMarker1000 molecular weight standards (BioVentures). The raw capillary electrophoresis data was processed using Attagraph software (Attagene).

outcome, inactive:
CC(C)=CCC/C(C)=C/COC=O
CC(=O)O[C@]1(C(C)=O)CC[C@H]2[C@@H]3C[C@H](C)C4=CC(=O)CC[C@]4(C)[C@H]3CC[C@@]21C
CC1CCC(C(C)(C)O)CC1 (stereo not given)
CCCCOCCOCCSC#N
CCCCCCCCC
O=C(O)c1snc(Cl)c1Cl
CCCCN
Nc1cc([N+](=O)[O-])ccc1O
O=C1NC(=O)c2ccccc21
CC1(C)[C@H]2CC[C@]1(C)[C@H](O)C2
O=C(O)CCCCC1CCSS1 (stereo not given)
O=S(=O)(O)c1ccc(O)c2ncccc12
CCCOCC(C)O (stereo not given)
O=C[C@@H](O)[C@H](O)[C@H](O)CO
CC(C)C(C)(C)C(C)(C)C(C)(C)S
Clc1sc(Cl)c(Cl)c1Cl
Cc1ncc([N+](=O)[O-])n1C
Cc1cccc(C)c1C
OCc1cccnc1
CCCc1ccccc1O
O=C1CCc2ccccc2O1
CCc1ccc(C=O)cc1
CC1COc2ccccc2N1C(=O)C(Cl)Cl (stereo not given)
O=c1[nH]nnc2ccccc12
Nc1ccc(S(=O)(=O)O)c(N)c1
Sc1nc(S)nc(S)n1
O=C(O)c1cn(-c2ccc(F)cc2)c2cc(N3CCNCC3)c(F)cc2c1=O
CC(C)c1cccc(O)c1
CC(=O)C(C)=O
CCCCCCCCCCCCOCCO
O=C(Cl)c1cccc(C(=O)Cl)c1
NC(=O)Nc1ccc(Cl)cc1
CN(C)CCOCCN(C)C
CC(c1cc2ccccc2s1)N(O)C(N)=O (stereo not given)
Cc1cc(C2(c3cc(C)c(O)cc3C)OS(=O)(=O)c3ccccc32)c(C)cc1O
CCCCCCCCCCCCN
C=CC(C)(CCC=C(C)C)OC=O (stereo not given)
c1cc(C(c2ccc(OCC3CO3)cc2)c2ccc(OCC3CO3)cc2)ccc1OCC1CO1 (stereo not given)
CCC(=O)/C=C/C1C(C)=CCCC1(C)C (stereo not given)
CNC[C@H](O)c1cccc(O)c1
